Out of some 370,000 compounds screened, about 5,400 (1.5%) were called active. The list comes from a sample in which actives are over-represented; it also holds similar structures and randomly drawn compounds. Values without a mark were called inactive.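 How the source made its calls: active means activation above the mean of all tested compounds plus 3 SD (cut at about 5.5% in these data); inactive means the rest.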
The compounds below were run on DAF-12 nuclear receptor (Haemonchus contortus) (assay: H. contortus DAF-12 nuclear receptor activators, primary screen, cell-based, luminescence, HEK293, lit1-tk-luc reporter (AID 652067;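 further: 100% = response to 3 µM Δ7-dafachronic acid high control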)). Conditions: HEK293 hcDAF-12 lit1-tk-luc reporter, at 6.8 µM, hits give high values, 0% DMSO, 100% Δ7-dafachronic acid.

Row | SMILES | activation
1 | COc1cc(SC)ccc1C(=O)Nc1cc(C)ccn1 | 9.16% (active)
2 | O=C(NCc1ccc(Cl)cc1)C1CCCN(c2nc3ccccc3o2)C1 (stereo not drawn) | -2.71%
3 | O=C(COC(=O)/C(=C/c1cccs1)c1cccs1)NCc1ccccc1Cl | -2.32%
4 | CC(=O)C1C(c2ccc(Cl)cc2)c2c(n[nH]c2C)CC1(C)O (stereo not drawn) | -0.09%
5 | O=C(/C=C/c1ccccc1[N+](=O)[O-])OCC(=O)N1CCCC1 | 3.54%
6 | Cc1cccc(C)c1NC(=O)CSc1nc2c([nH]1)c(=O)n(C)c(=O)n2C | -0.94%
7 | CC(=O)c1cccc(NC(=O)COc2ccc(S(=O)(=O)N3CCOCC3)cc2)c1 | -0.45%
8 | CN(C)CCNC(=O)c1ccc(Cl)c2cc3ccccc3nc12 | 13.5% (active)
9 | COc1ccccc1C1=Nc2cccc3cccc(c23)N1 | -1.59%
10 | C/C(=N\N(C)C)c1ccc(OCCOc2ccc([N+](=O)[O-])cc2)cc1 | -0.12%
11 | COc1ccc(C2=Nc3cc(C)ccc3OC2)cc1 | 12.7% (active)
12 | Cc1cccc(NC(=O)/C=C/c2ccc3c(c2)OCO3)n1 | 5.86% (active)
13 | N[C@@H](Cc1ccccc1)C(=O)N1CCC[C@@H]1C(=O)N1CCC2CCN(S(=O)(=O)c3ccccc3)CC21 (stereo partly drawn) | -1.99%
14 | O=C1CCC(=O)N(O)CCCCCNC(=O)CCC(=O)N(O)CCCCCNC(=O)CCC(=O)N(O)CCCCCN1 | 0.23%
15 | Cc1csc(SCC(=O)Nc2ccc(C)c(S(=O)(=O)N(C)C)c2)n1 | -0.11%
16 | O=C(NCC(=O)N1CCN(c2ccccc2O)CC1)c1ccc2ccccc2c1 | 6.1% (active)
17 | COCC(C)NC(=O)c1ccc(Cl)c(Cl)c1 (stereo not drawn) | -2.09%
18 | Cc1cc(C)cc(NC(=O)C(OC(=O)c2ccc(O)cc2)c2ccccc2)c1 (stereo not drawn) | 2.07%
19 | CC(C)(C)C(=O)Nc1ccc(C(=O)N/N=C/c2ccccc2OC(=O)c2ccc(Cl)cc2Cl)cc1 | -1.06%
20 | O=C(c1cc(-c2ccccc2O)on1)N1CCCC1 | 7.33% (active)
21 | C=CCN1[C@H](CC(C)C)COc2cccc(N3CCCC3)c2S1(=O)=O | 1.33%
22 | CC(C)N1CCCCC(NC(=O)c2ccc3ccccc3c2)C1=O (stereo not drawn) | -0.97%
23 | COC(=O)[C@]12C[C@H](CC(=O)NCc3cccc4ccccc34)C(=O)N(CCc3ccc(OC)c(OC)c3)C1=C[C@H](C1CCCC1)O[C@@H]2C | -3.52%
24 | CCn1c(SC)nc(O)c(C(c2ccc(OC)c(O)c2)c2c(O)nc(SC)n(CC)c2=O)c1=O | -1.4%
25 | COc1cc(OC)cc(-c2nc3ccccc3c(=O)n2NC(=O)c2cccnc2Cl)c1 | -1.71%
26 | CC(=O)Nc1nc2ncccn2c1-c1ccc(C(F)(F)F)cc1 | -1.9%
27 | Cc1oc(CC(C)C)c(CN2CCCC2)c1C(=O)O | -1.65%
28 | Nn1c(SCC(=O)Nc2cccc3ccccc23)nnc1-c1cc(-c2ccc(F)cc2)n[nH]1 | -1.52%
